TRHR PAM: allosteric enhancers of human TRH receptor | P34981 | TRHR cells, fluo-8 calcium fluorescence, EC20 TRH enhancement | AID 493056 | enhancement, % at 2 µM | hit rate 0.66% among 360,000; in the data active = enhancement above about 30%; note: 0% is about no effect
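TRHR-expressing cells loaded with fluo-8 calcium dye were read kinetically (ex 480/em 530) during compound addition, then stimulated with an EC20 of TRH (10 nM final). Enhancement of the Gq-mediated intracellular calcium response was scored.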
D1 antag: antagonists of human D1 dopamine receptor; P21728; HEK293 TREx D1 cells, calcium flux, dopamine EC80; stronger effect = lower value; activity change, negative = inhibition, % at 10 µM; hit rate 3.2% among 360,000; AID 504652; in the data active = activity change below about -30%; note: % is set by controls: 0 for no effect and ±100 for the full control effect
Target sequence (P21728 whole entry, looked up): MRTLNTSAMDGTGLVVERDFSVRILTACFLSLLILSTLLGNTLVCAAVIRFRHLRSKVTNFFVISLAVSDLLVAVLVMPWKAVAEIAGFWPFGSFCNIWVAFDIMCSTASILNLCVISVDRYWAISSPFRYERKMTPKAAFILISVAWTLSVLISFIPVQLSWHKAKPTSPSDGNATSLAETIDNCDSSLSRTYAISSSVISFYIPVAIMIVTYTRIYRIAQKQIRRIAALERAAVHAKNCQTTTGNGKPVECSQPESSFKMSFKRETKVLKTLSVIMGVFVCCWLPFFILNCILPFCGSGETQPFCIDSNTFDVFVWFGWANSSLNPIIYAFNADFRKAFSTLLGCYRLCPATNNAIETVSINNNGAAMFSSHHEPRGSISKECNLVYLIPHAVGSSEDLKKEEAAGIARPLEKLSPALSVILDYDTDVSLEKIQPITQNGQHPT
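Antagonism measured as reduced calcium response to an EC80 dopamine addition following 180 s compound pre-read; cells were inducible HEK293 Trex D1 plated overnight at 30 C, read kinetically at 1 cycle/sec.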
D1 PAM: potentiators of human D1 dopamine receptor | HEK293 TREx D1 cells, calcium flux, dopamine EC20 potentiation | potentiation, % at 10 µM | P21728 | hit rate 0.036% among 360,000 | AID 504651; in the data active = potentiation above about 30%; note: 0% is about no effect
D1 agonist: agonists of human D1 dopamine receptor; hit rate 1% among 360,000; activation, % at 2 µM; HEK293 T-REx D1 cells, calcium flux, agonist mode; P21728; note: 0% is about no effect
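Tetracycline-induced HEK293 TREx D1 cells, force-coupled to calcium signalling, were dye-loaded with a no-wash calcium kit. Compound was pin-added after a 10 s baseline. Fluorescence was read kinetically at 1 cycle/s for 180 s, with calcium rises flagged as agonism.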
TRHR ag: activates the human TRH receptor; P34981; TRHR cells, calcium flux fluo-8, FDSS agonist mode; activation, % at 2 µM; AID 493084; hit rate 0.18% among 360,000; note: 0% is about no effect
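Steps: seed TRHR cells overnight; add fluo-8 no-wash Ca dye, RT 30 min–1.5 h; record 10 s baseline; pin-transfer compounds; monitor fluorescence 1 cycle/s for the agonist window. Calcium increases flag candidate agonists.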
Numbers without * were called inactive; nt = no result shown. The list is not random: actives were taken first. Their share in the collection is about 4.7%. Cut-off read from the data, not from the text of the source, unless noted: active = activation above about 30%; inactive = the rest.

SMILES	TRHR PAM	D1 antag	D1 PAM	D1 agonist	TRHR ag
O=C(CNC(=O)Cc1cccc2ccccc12)NCc1ccccc1F	-2	9	-3	5	-2
O=C(Nc1ccc(Oc2cccnc2)cc1)c1ccccc1F	-7	-42*	-10	13	1
O=C(Nc1ccc(F)cc1)c1ccc(Cn2nc(N3CCN(c4ccccc4)CC3)ccc2=O)o1	1	-32*	-5	1	-1
O=C(COC(=O)Cc1ccccc1F)Nc1ccc2c(c1)OCCO2	11	-27	-11	5	0
Cc1cc(C)cc(NC(=O)Cn2nnc(C(=O)Nc3cc(C)cc(C)c3)c2N)c1	1	-3	-1	1	0
CCc1nnc(SCC(=O)N(CC)c2ccccc2)c2cc3oc(C)cc3n12	-7	-5	-2	-1	-1
COc1cc(/C=C2\SC(=S)N(NC(=O)c3ccc(O)cc3)C2=O)ccc1O	-1	-11	-8	124*	48*
CC(C)Sc1nc2c(c(=O)[nH]1)C(c1cccs1)C1=C(CC(C)(C)CC1=O)N2 (stereo not given)	33*	4	1	0	0
C=CCN1c2ccccc2[C@]23C[C@@H](C(=O)OC)N(C(=O)NCCC)C2=NC(C(=O)OC)=C(C(=O)OC)[C@H]13	-1	-33*	0	10	0
CCOC(=O)c1ccc(NC(=O)c2cc(OC)c(OC)c(OC)c2Br)cc1	4	-2	-6	2	0
NS(=O)(=O)c1ccc(NC(=O)c2cccc3ccccc23)cc1	-4	-36*	-7	0	0
CCCC1=C(C(=O)OCC)C(c2ccc(OC)c(C)c2OC)C(C#N)=C(N)O1 (stereo not given)	-3	4	12	56*	8
CCCc1cc(NCCCCO)n2c(nc3ccccc32)c1C#N	3	-36*	0	8	0
COc1ccc(-c2oc3ncn4nc(-c5ccccc5OC)nc4c3c2-c2ccc(OC)cc2)cc1	1	-2	-2	2	1
CCOCCCn1c(=N)c(C(=O)NCc2cccnc2)cc2c(=O)n3ccccc3nc21	-1	1	1	1	8
Cc1nc2cc(NC(=O)CS(=O)(=O)c3ccccc3)ccc2s1	6	14	1	0	-1
Cc1nn(-c2ccccc2)c(C)c1-c1ccccc1O	0	-6	0	1	0
O=C(O)Cn1cc(/C=C2/NC(=O)N(c3ccc(Cl)cc3)C2=O)c2ccccc21	9	-5	0	2	0
CN1CCc2c(sc3c2C(=O)NC(c2ccc(OC(=O)c4ccccc4)cc2)N3)C1 (stereo not given)	-4	-10	-2	114*	22
O=C(CSc1nccc(=O)[nH]1)Nc1ccc(Oc2ccccc2)cc1	-4	-57*	-10	2	0
O=c1c2c([N+](=O)[O-])cc([N+](=O)[O-])cc2sn1-c1ccc(Br)cc1	5	-1	-10	0	1
CCCCN1C(=O)c2ccc(C(=O)OCC(=O)N3CCN(c4ccccc4)CC3)cc2C1=O	2	7	nt	9	0
Cc1ccc(/C=C/C(=O)c2c(C)nc3ccccn23)cc1	-6	-71*	-1	-1	-2
CCN1CCN(c2ncnc3c2cnn3-c2ccc(Cl)cc2)CC1	-6	-11	-12	13	1
O=C1CCc2cc(NS(=O)(=O)c3ccc(F)cc3)cc3c2N1CCC3	3	-38*	-4	3	0
SMILES	TRHR PAM	D1 antag	D1 PAM	D1 agonist	TRHR ag
CCn1c(CC2C(=O)N(C)c3ccccc32)nc2ccccc2c1=O (stereo not given)	4	-6	0	0	1
O=C(CC1Sc2ncnn2C1=O)Nc1ccccc1 (stereo not given)	30*	1	-2	1	-1
COc1ccc(CCNC(=O)c2ccc3c(c2)c(C)c(C)n3Cc2ccccc2)c(OC)c1OC	10	-19	-5	3	0
Cc1nc2scc(-c3cccs3)c2c(=O)[nH]1	-1	-4	8	-1	0
COc1ccccc1N(CC(=O)N1CCC(C)CC1)S(=O)(=O)c1ccc(C)cc1	-8	6	-2	6	3
CCCNC(=O)C1CCN(S(=O)(=O)c2ccc3c(c2)CCCN3C(C)=O)CC1	-2	1	-6	1	0
C[C@@H](NC(=O)Cn1ccc(NC(=O)OCc2ccccc2)nc1=O)c1cccc2ccccc12	-9	-33*	-5	3	1
CC1Cc2ccccc2N1C(=O)CN1C(=O)NC(C)(c2ccc3c(c2)OCCO3)C1=O (stereo not given)	5	12	5	38*	7
COc1cc(/C=C(/C#N)C(=O)Nc2ccc(C)cc2)ccc1Oc1nc(Cl)ncc1F	-8	-31*	-5	7	-1
Cc1cccc(N2CC(c3nc4ccc(C)cc4[nH]3)CC2=O)c1 (stereo not given)	3	6	3	-1	-2
CCCOC(=O)c1ccc(NC(=O)/C=C/c2cccs2)cc1	-3	-43*	-2	8	3
O=C(CSc1n[nH]c(-c2ccccc2Cl)n1)N1CCN(c2ccccc2F)CC1	-1	-5	-2	-1	-1
O=C(NCCc1ccccc1)c1ccnc(/C=N/O)c1	5	-34*	-11	1	1
O=C(Nc1nc(-c2cc(F)ccc2F)cs1)c1cccc(N2C(=O)CCC2=O)c1	-14	-32*	-5	9	0
CC1CC(C)CN(C(=O)c2cc(S(=O)(=O)N3CCCCC3)ccc2Cl)C1 (stereo not given)	-6	18	-4	1	1
CCOC(=O)N1CCN(C(=O)c2ccc(Cl)c(NC(=O)c3cccs3)c2)CC1	-1	-12	3	-1	-1
COc1ccc(Cl)cc1S(=O)(=O)NCCCn1ccnc1	22	1	2	1	1
CC(C)(c1ccccc1)c1ccc(OCC(O)CNC2CCN(Cc3ccccc3)CC2)cc1 (stereo not given)	18	20	4	67*	4
c1ccc(CCNc2ccnc3cc4ccccc4cc23)cc1	1	-82*	-17	34*	0
Cc1ccc(-c2ccc(SCC(=O)NC3CCCCC3)nn2)cc1	-3	14	-5	-1	-1
Cc1cc2oc(C(=O)Nc3cccc(-c4nc5ccccc5o4)c3)c(C)c2cc1Cl	33*	-5	0	3	-1
O=C(Cn1c(-c2cccs2)cc2cc(F)ccc21)NCCCN1CCN(c2ccc(F)cc2)CC1	8	-35*	0	-2	0
CN1CCN(C(=O)CCN2C(=O)/C(=C\c3ccccc3F)SC2=S)CC1	0	51	10	96*	0
CCOc1ccc(-c2noc(CCCC(=O)NC3CCCC3)n2)cc1OC	-26	-85*	nt	0	-1
CC1CCCN(S(=O)(=O)c2ccc(NC(=O)CNC3CCCC3)cc2)C1 (stereo not given)	29	-16	-5	1	0
CCSc1nnc2nc(C)cc(C)n12	19	-1	13	4	0

Bioassay records deposited in PubChem BioAssay by National Center for Advancing Translational Sciences (NCATS).
